The term AC50 denotes the concentration at which the activity in the assay is half-maximal.

Where “and” joins values, the source holds several entries; their conditions need not be identical. Identical values can stand only once. Results filed as inconclusive are left out. Some structures have more than one record in an assay (separate samples or runs), and their calls can disagree. Calls of active or inactive are those of the source. How the source made its calls, unless noted: active means hit-call score of the fitted dose curve at least 0.9, where 1 is the maximum; inactive means score below 0.9.

From PubChem BioAssay (EPA / NIEHS) come the findings set out here.

The target of assay [1] is Retinoic acid receptor RXR-alpha (Homo sapiens) (UniProt P19793). Description: ATG_RXRa_TRANS: Attagene TRANS-FACTORIAL HepG2 Assay for human Retinoid X Receptor alpha (RXRa) (AID 2283012; active means hit-call score of the fitted dose curve at least 0.9, where 1 is the maximum). In a few lines: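 Transient transfection of human HepG2 with multiple GAL4-UAS reporter constructs; 24 h compound exposure; total RNA isolated, reverse-transcribed, PCR-amplified, 6-FAM labelled, HpaI-cut, resolved by capillary electrophoresis. Positive-direction fit versus DMSO.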
Chain of Retinoic acid receptor RXR-alpha (Homo sapiens) (P19793 whole entry, looked up, the tested form may be a part): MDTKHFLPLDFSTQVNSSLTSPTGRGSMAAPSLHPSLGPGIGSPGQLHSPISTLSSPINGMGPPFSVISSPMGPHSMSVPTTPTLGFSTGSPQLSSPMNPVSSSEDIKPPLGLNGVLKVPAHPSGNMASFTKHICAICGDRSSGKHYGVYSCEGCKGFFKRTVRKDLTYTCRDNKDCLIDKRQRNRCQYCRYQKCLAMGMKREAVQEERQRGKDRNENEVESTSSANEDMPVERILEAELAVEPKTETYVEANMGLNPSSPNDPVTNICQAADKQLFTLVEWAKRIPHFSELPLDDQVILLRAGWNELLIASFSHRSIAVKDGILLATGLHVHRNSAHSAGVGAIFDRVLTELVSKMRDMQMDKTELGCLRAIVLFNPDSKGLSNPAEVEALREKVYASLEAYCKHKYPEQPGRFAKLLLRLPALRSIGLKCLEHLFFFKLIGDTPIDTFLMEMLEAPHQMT

Assay [2] deals with human Retinoid X Receptor beta (RXRb), RXRB (gene 6257) (UniProt P28702). Description: ATG_RXRb_TRANS: Attagene TRANS-FACTORIAL HepG2 Assay for human Retinoid X Receptor beta (RXRb) (AID 2283013; active means hit-call score of the fitted dose curve at least 0.9, where 1 is the maximum). In short, it runs like this:
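Transfect HepG2 with GAL4-UAS multi-reporter constructs (chimeric NR-Gal4, TRANS format); dose compound 24 h; isolate RNA, RT-PCR, FAM primer extension, HpaI digest; quantify by capillary electrophoresis; positive direction vs DMSO.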

Assay [3] deals with human Thyroid Receptor alpha (THRa1), THRA (gene 7067) (UniProt P10827). Description: ATG_THRa1_TRANS: Attagene TRANS-FACTORIAL HepG2 Assay for human Thyroid Receptor alpha (THRa1) (AID 2283014; active means hit-call score of the fitted dose curve at least 0.9, where 1 is the maximum). In a few lines: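 First, HepG2 cells receive multiple GAL4-UAS reporter units and the chimeric receptor. They are then dosed for 24 h, after which RNA is reverse-transcribed, amplified, labelled, HpaI-cut and sized by capillary electrophoresis; gain relative to DMSO is scored.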
Chain of human Thyroid Receptor alpha (THRa1), THRA (gene 7067) (P10827 whole entry, looked up, the tested form may be a part): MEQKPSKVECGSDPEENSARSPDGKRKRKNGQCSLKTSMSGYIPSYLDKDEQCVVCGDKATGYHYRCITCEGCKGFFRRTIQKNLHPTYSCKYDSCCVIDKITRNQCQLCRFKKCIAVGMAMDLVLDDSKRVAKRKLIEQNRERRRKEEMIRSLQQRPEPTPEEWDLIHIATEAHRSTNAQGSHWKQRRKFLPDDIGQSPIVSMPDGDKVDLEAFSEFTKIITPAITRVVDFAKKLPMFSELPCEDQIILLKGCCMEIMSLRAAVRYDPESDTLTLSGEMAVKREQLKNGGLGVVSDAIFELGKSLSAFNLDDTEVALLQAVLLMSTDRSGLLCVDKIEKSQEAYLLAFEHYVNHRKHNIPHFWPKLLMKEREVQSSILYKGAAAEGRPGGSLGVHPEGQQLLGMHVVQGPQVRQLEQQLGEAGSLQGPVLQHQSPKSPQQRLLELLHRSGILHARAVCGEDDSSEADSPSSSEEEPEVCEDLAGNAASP

Read-out in assay [4]: E-selectin (Homo sapiens) (UniProt P16581)
The experiment in a line: BSK_3C_Eselectin: BioMAP Diversity Plus: 3C Assay for Eselectin Biomarker Activity (AID 2283015).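 On outcome: cell surface E-selectin protein quantified by ELISA 24 h after dosing.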 The following applies: primary human endothelial cells (HUVEC); actives raise or lower the signal. In a few lines:
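Human vascular endothelium from umbilical vein is exposed to test chemicals for 24 h. E-selectin levels are read by ELISA and compared with DMSO controls.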

Read-out in assay [5]: Interleukin-1 alpha (IL1a), IL1A (gene 3552)
Description: BSK_BE3C_IL1a: BioMAP Diversity Plus: BE3C Assay for Interleukin-1 alpha (IL1a) Biomarker Activity (AID 2283016). The following applies: primary human bronchial epithelial cells; actives raise or lower the signal. In short, it runs like this: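 BE3C primary human bronchial epithelium; cpd 24 h; IL-1a by ELISA; bidirectional fit vs DMSO; parallel SRB (0.1% SRB, 10% TCA fix, 560 nm) for cytotoxicity.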

Read-out in assay [6]: Monocyte Chemoattractant Protein-1 (MCP1), CCL2 (gene 6347)
Description: BSK_3C_MCP1: BioMAP Diversity Plus: 3C Assay for Monocyte Chemoattractant Protein-1 (MCP1) Biomarker Activity (AID 2283017). The following applies: primary human endothelial cells (HUVEC); actives raise or lower the signal. In a few lines: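 Endothelial cells from human umbilical vein are dosed with chemical, cultured 24 h, then assayed for MCP-1 by ELISA; both increases and decreases are modelled against DMSO controls.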

Read-out in assay [7]: Monocyte Chemoattractant Protein-1 (MCP1), CCL2 (gene 6347)
The experiment in a line: BSK_4H_MCP1: BioMAP Diversity Plus: 4H Assay for Monocyte Chemoattractant Protein-1 (MCP1) Biomarker Activity (AID 2283018). The following applies: primary human endothelial cells (HUVEC); actives raise or lower the signal. In short, it runs like this:
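ELISA read-out of MCP-1 from human vascular endothelial primary cells taken at 24 hours after compound exposure. Activity was fitted in both directions relative to DMSO, which served as negative control.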

Read-out in assay [8]: Human Leukocyte Antigen - DR isotype (HLADR), HLA-DRA (gene 3122)
The experiment in a line: BSK_3C_HLADR: BioMAP Diversity Plus: 3C Assay for Human Leukocyte Antigen - DR isotype (HLADR) Biomarker Activity (AID 2283019).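 On outcome: ELISA of cell-surface HLA-DR on HUVEC 24 h after dosing.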 The following applies: primary human endothelial cells (HUVEC); actives raise or lower the signal. In a few lines: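 Endothelial cells from human umbilical vein are treated with test chemical; after 24 h, HLA-DR levels are measured by ELISA. Data are fitted in both directions using DMSO as the baseline.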

Read-out in assay [9]: Monokine induced gamma interferon (MIG), CXCL9 (gene 4283)
The experiment in a line: BSK_3C_MIG: BioMAP Diversity Plus: 3C Assay for Monokine induced gamma interferon (MIG) Biomarker Activity (AID 2283021).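 On AC50: MIG protein level measured by immunoassay in the treated endothelial cultures.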 The following applies: primary human endothelial cells (HUVEC); actives raise or lower the signal. In a few lines:
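Read-out is ELISA detection of MIG on human umbilical vein endothelial cells, taken 24 h after dosing. Gain or loss of signal was scored relative to DMSO controls using bidirectional curve fitting.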

Assay [10] in a line: BSK_3C_SRB: Viability Assessment in the BioMAP Diversity Plus: 3C Assay (AID 2283023).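 Further: fitted both ways against DMSO so a hit may be signal rise or drop.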 The following applies: primary human endothelial cells (HUVEC). In short, it runs like this:
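Cells were dosed with chemical, cultured 24 h, fixed with 10% TCA, stained with 0.1% SRB and read at 560 nm. Human umbilical vein endothelium was used; DMSO served as negative control and baseline.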

Read-out in assay [11]: Matrix Metallopeptidase 1 (MMP1), MMP1 (gene 4312)
The experiment in a line: BSK_BE3C_MMP1: BioMAP Diversity Plus: BE3C Assay for Matrix Metallopeptidase 1 (MMP1) Biomarker Activity (AID 2283024). The following applies: primary human bronchial epithelial cells; actives raise or lower the signal. In short, it runs like this: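 Human bronchial epithelial cells (BE3C system) exposed to compound for 24 h; MMP1 then quantified by ELISA. Activity was fitted in both directions relative to DMSO.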

Read-out in assay [12]: Pselectin, SELP (gene 6403)
The experiment in a line: BSK_4H_Pselectin: BioMAP Diversity Plus: 4H Assay for Pselectin Biomarker Activity (AID 2283026). The following applies: primary human endothelial cells (HUVEC); actives raise or lower the signal. In a few lines: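 ELISA read-out of P-selectin on human umbilical vein endothelium after 24 h of dosing. Values derive from bidirectional fitting relative to DMSO. Parallel SRB protein staining flagged overt cytotoxicity.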

Assay [13] is described as follows: BSK_BE3C_SRB: Viability Assessment in the BioMAP Diversity Plus: BE3C Assay (AID 2283028).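 On AC50: fitted both ways so AC50 may mark signal gain or loss versus DMSO.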 The following applies: primary human bronchial epithelial cells. In a few lines:
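Overt cytotoxicity was assessed as total protein in confluent human primary bronchial epithelial cultures 24 h after chemical addition, using 0.1% sulforhodamine B staining read at 560 nm.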

Read-out in assay [14]: Thrombomodulin, THBD (gene 7056)
Description: BSK_3C_Thrombomodulin: BioMAP Diversity Plus: 3C Assay for Thrombomodulin Biomarker Activity (AID 2283029). The following applies: primary human endothelial cells (HUVEC); actives raise or lower the signal. In a few lines: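 Read-out is ELISA of thrombomodulin on human umbilical vein endothelium 24 h after chemical dosing. Gain or loss of signal is scored relative to DMSO. Overt cytotoxicity is checked in parallel cultures by sulforhodamine B staining.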

Read-out in assay [15]: Urokinase-type plasminogen activator receptor (uPAR), PLAUR (gene 5329)
Description: BSK_4H_uPAR: BioMAP Diversity Plus: 4H Assay for Urokinase-type plasminogen activator receptor (uPAR) Biomarker Activity (AID 2283030). The following applies: primary human endothelial cells (HUVEC); actives raise or lower the signal. In a few lines: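 Chemicals are dosed onto human vascular endothelial primary cells (umbilical vein). After 24 h, uPAR is read by ELISA. Gain or loss of signal is fitted relative to DMSO.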

Read-out in assay [16]: Vascular endothelial growth factor receptor 2 (Homo sapiens) (UniProt P35968)
Description: BSK_4H_VEGFRII: BioMAP Diversity Plus: 4H Assay for Vascular endothelial growth factor receptor 2 (VEGFR2) Biomarker Activity (AID 2283031).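 On AC50: cell-surface VEGFR2 protein level quantified by ELISA.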 The following applies: primary human endothelial cells (HUVEC); actives raise or lower the signal. In short, it runs like this: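 VEGFRII levels on human vascular endothelial primary cells were determined by ELISA at 24 hours post-dosing, with gain- or loss-of-signal fitted against DMSO controls.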

Read-out in assay [17]: Interleukin-8 (IL8), CXCL8 (gene 3576)
The experiment in a line: BSK_3C_IL8: BioMAP Diversity Plus: 3C Assay for Interleukin-8 (IL8) Biomarker Activity (AID 2283020). The following applies: primary human endothelial cells (HUVEC); actives raise or lower the signal. In a few lines:
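ELISA read-out of IL-8 from human umbilical vein endothelium, measured 24 h after chemical dosing. Activity is expressed relative to DMSO negative control, with both increases and decreases fitted.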

The target in assay [18] is human Vitamin D Receptor (VDR), VDR (gene 7421) (UniProt P11473). Description: ATG_VDR_TRANS: Attagene TRANS-FACTORIAL HepG2 Assay for human Vitamin D Receptor (VDR) (AID 2283022; active means hit-call score of the fitted dose curve at least 0.9, where 1 is the maximum). In a few lines:
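Fluorescence of labelled reporter cDNA fragments, resolved by capillary electrophoresis, gives mRNA induction after 24 h treatment of HepG2 cells carrying transfected Gal4-fusion reporter units. Activity is fitted in the positive direction with DMSO as baseline.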

Assay [19] is described as follows: BSK_3C_Vis: BioMAP Diversity Plus: 3C Assay for Morphology Visualization (AID 2283025).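 Further: fitted both ways so gain or loss versus DMSO counts.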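 On AC50: light microscopy image of cell morphology used as background control.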 The following applies: primary human endothelial cells (HUVEC). In short, it runs like this:
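Chemicals were added to primary human umbilical vein endothelium, cells were incubated 24 h, and morphology was then visualized by light microscopy. Gain or loss of signal was fitted bidirectionally relative to DMSO.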

The nature of assay [20]: BSK_4H_SRB: Viability Assessment in the BioMAP Diversity Plus: 4H Assay (AID 2283027).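 Further: cells exposed to compound for 24 h before staining.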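 On AC50: curves fitted both ways versus DMSO so AC50 may be loss or gain.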 The following applies: primary human endothelial cells (HUVEC). In a few lines:
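Human umbilical vein endothelial cells were dosed with chemical and, after 24 h, fixed with 10% TCA, stained with 0.1% sulforhodamine B, and read at 560 nm to give total protein as a cytotoxicity measure. Bidirectional fitting relative to DMSO control.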

Chain of human Vitamin D Receptor (VDR), VDR (gene 7421) (P11473 whole entry, looked up, the tested form may be a part): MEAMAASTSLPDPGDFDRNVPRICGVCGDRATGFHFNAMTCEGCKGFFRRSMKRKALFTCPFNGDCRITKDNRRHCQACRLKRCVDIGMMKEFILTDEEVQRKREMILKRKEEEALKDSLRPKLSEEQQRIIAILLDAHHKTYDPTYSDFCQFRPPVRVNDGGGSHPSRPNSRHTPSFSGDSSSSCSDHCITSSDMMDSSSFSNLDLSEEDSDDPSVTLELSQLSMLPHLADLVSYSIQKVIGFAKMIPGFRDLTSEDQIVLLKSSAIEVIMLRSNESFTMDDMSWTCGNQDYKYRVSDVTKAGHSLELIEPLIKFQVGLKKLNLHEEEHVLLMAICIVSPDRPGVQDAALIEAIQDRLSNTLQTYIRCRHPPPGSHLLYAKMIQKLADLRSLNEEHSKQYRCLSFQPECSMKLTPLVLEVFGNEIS
Chain of E-selectin (Homo sapiens) (P16581 whole entry, looked up): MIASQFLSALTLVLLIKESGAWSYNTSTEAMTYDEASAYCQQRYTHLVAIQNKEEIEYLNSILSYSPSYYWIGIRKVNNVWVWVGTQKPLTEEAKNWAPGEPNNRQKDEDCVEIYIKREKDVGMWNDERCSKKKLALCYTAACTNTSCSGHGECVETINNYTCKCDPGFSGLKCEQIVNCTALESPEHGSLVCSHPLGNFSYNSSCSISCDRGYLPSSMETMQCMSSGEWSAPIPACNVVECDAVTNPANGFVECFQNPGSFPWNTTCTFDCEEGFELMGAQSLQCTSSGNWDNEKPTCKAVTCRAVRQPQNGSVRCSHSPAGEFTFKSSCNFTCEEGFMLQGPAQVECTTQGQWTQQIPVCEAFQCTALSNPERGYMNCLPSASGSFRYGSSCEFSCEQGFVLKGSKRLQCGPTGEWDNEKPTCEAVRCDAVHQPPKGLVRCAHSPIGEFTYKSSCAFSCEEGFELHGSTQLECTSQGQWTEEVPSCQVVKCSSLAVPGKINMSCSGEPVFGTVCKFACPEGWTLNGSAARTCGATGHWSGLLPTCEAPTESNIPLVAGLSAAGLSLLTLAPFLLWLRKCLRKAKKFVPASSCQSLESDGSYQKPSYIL
Chain of human Retinoid X Receptor beta (RXRb), RXRB (gene 6257) (P28702 whole entry, looked up, the tested form may be a part): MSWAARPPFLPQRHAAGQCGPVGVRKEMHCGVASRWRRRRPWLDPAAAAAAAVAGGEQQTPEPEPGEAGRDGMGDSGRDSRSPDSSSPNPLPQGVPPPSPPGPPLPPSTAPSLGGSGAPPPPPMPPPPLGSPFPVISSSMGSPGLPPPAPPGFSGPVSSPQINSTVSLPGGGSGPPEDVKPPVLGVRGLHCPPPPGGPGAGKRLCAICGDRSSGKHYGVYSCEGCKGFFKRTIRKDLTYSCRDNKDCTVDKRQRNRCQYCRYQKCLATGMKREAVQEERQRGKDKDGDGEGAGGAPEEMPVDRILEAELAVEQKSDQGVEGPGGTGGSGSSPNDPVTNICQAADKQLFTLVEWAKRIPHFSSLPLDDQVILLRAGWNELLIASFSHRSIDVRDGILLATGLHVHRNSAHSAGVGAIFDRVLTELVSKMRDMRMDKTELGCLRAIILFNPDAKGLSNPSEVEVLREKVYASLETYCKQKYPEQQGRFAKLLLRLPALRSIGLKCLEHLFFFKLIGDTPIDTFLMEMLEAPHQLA

Take `COCCOCCOCCOC`: the compound was classed as inactive in [1], in assay [2], in [3], in [4], in assay [5] and in assay [6]. Further, the result in assay [7], in [8], in assay [9], in [10], in [11] and in assay [12] was inactive. Besides, the outcome in [13], in assay [14], in [15] and in [16] was inactive.
Regarding `O=C(CCCCCCCCc1cccnc1)N1CCC(C=C(c2ccccc2)c2ccccc2)CC1`, the result in assay [1], in assay [2] and in assay [14] was inactive. Moreover, the AC50 in [4] is 19.4 µM (active); in assay [5] it was 27.3 µM (active); in [7], 5.75 µM (active); in [8] it was 6.54 µM (active); in assay [17] it was 8.66 µM (active); in assay [9] it was 14.2 µM (active). Also, the AC50 is 100 µM (active) in assay [18]; 8.88 µM (active) in assay [10]; 10.9 µM (active) in assay [19]; 6.41 µM (active) in [12]; 13.1 µM (active) in assay [20]; 34.2 µM (active) in assay [13]. Further, the half-maximal activity concentration (AC50) was 11.2 µM (active) in assay [15] and 8 µM (active) in assay [16].
Regarding `Cn1cnc([N+](=O)[O-])c1Sc1ncnc2nc[nH]c12`, the result in assay [1], in assay [2], in assay [4], in assay [5], in assay [6] and in [8] was inactive. Further, the outcome in assay [9], in [11], in assay [19], in assay [12], in [20] and in assay [13] was inactive. Moreover, the result in assay [14], in assay [15] and in assay [16] was inactive. For the same compound, the AC50 in assay [3] is 27.2 µM (active); in assay [10], 19.9 µM (active) and 12.6 µM (active) and 14 µM (active); in assay [14], 3.36 µM (active).
For `CC(C)CCO`, the compound was classed as inactive in [1], in [2], in assay [3], in [4], in assay [5] and in assay [6]. In addition, the result in assay [7], in assay [8], in assay [17], in assay [9], in assay [18] and in [10] was inactive. Also, the outcome in assay [11], in [19], in assay [12], in assay [13], in assay [14] and in [15] was inactive.
Take `CC[C@H]1CC[C@H](NCc2cc3c(cc2OC)[C@H]2C[C@H]2C(=O)N3C)[C@H](c2ccccc2)N1`: the call in [1], in assay [2], in [4], in assay [5], in assay [6] and in assay [8] was inactive. For the same compound, the outcome in [17], in [9], in [18], in assay [10], in assay [11] and in assay [12] was inactive. Moreover, the result in assay [13], in assay [14], in assay [15] and in assay [16] was inactive.
Regarding `CC(=O)OC[C@H]1O[C@@](COC(C)=O)(O[C@H]2O[C@H](COC(C)=O)[C@@H](OC(C)=O)[C@H](OC(C)=O)[C@H]2OC(C)=O)[C@@H](OC(C)=O)[C@@H]1OC(C)=O`, the result in assay [1], in assay [2], in [4], in assay [5], in [6] and in [7] was inactive. Also, the outcome in [8], in [17], in assay [9], in [18], in [10] and in [11] was inactive. The outcome in assay [12], in assay [13], in assay [14], in assay [15] and in assay [16] was inactive.
As for `Cn1c(=O)cc(Oc2ccc(F)cc2F)c2cnc(NCC(C)(C)O)nc21`, the compound was called inactive in assay [1], in [2], in assay [3], in assay [4], in assay [5] and in [7]. Also, the outcome in assay [9], in assay [18], in [10], in assay [11], in assay [12] and in assay [13] was inactive. Besides, the result in assay [15] and in assay [16] was inactive. Besides, the AC50 in assay [6] was 3.14 µM (active); in assay [8] it was 3.11 µM (active); in [17] it was 1.91 µM (active); in assay [14], 4.61 µM (active).
